Among the data in PubChem BioAssay (NCI) are growth inhibition values, retold here.

A short description of assay [1]: NCI Yeast Anticancer Drug Screen. Data for the rad50 strain (AID 155).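 Also: 0% = growth of vehicle-only cultures of the same strain.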 Conditions: S. cerevisiae rad50 strain growth inhibition; at 50.0 µM; hits give high values. The method, boiled down: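 A DNA repair-deficient yeast mutant serves as the test organism; compound-induced growth inhibition is calculated against vehicle-treated cells.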
Assay [2] can be described thus: NCI Yeast Anticancer Drug Screen. Data for the mec2-1 strain (AID 157). Conditions: S. cerevisiae mec2-1 strain, at 50.0 µM, hits give high values. The method, boiled down: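 Growth inhibition is read against vehicle-treated controls after compound exposure of the mec2-1 yeast strain, which is defective in DNA damage repair or cell cycle control.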
Assay [3] is described as follows: NCI Yeast Anticancer Drug Screen. Data for the sgs1 mgt1 strain (AID 161).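 Also: 0% = growth of cultures given vehicle only.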 Conditions: S. cerevisiae sgs1 mgt1 strain, at 50.0 µM, hits give high values. The method, boiled down:
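Compounds are added to genetically altered yeast, and growth is compared with cultures given vehicle alone to give percent inhibition.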

The nature of assay [4]: NCI Yeast Anticancer Drug Screen. Data for the cln2 rad14 strain (AID 165).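 Also: 0% = growth equal to vehicle treated cultures.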 Conditions: S. cerevisiae cln2 rad14 strain, at 50.0 µM, hits give high values. The method, boiled down:
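Growth inhibition, relative to vehicle-treated controls, is the read-out. The test organism is a yeast strain with defined genetic alterations, cln2 rad14.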

Assay [5] in a line: NCI Yeast Anticancer Drug Screen. Data for the bub3 strain (AID 167). The note with it: S. cerevisiae bub3 mutant strain, at 50.0 µM, hits give high values. The method, boiled down: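 Inhibition values come from growth of compound-treated mutant yeast normalised to vehicle-treated controls.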
Assay [6] is described as follows: NCI Yeast Anticancer Drug Screen. Data for the mlh1 rad18 strain (AID 175). The note with it: S. cerevisiae mlh1 rad18 strain growth inhibition; at 50.0 µM; hits give high values. An outline of the steps: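 Cells of a genetically altered yeast strain, deficient in DNA damage repair, were treated with compound. Their growth was then compared with that of vehicle-treated cultures to give inhibition.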

The panel holds about 79,000 compounds, 15% with a hit somewhere; the sample as a whole holds those more often. A number with no mark means an inactive call. The source made the active and inactive calls. Rule as the data show it: active = growth inhibition above about 70%; inactive = the rest.

On to `Cc1ccc(Nc2ncnc3sc(SCc4ccccc4)nc23)cc1`, for which the growth inhibition is -34.5% in assay [1]; -20.4% in assay [2]; -24.2% in assay [3]; 3.75% in assay [4]; -24.6% in assay [5]; -28.1% in assay [6].
Take `CCOC(C#CC(C)=O)OCC`: the growth inhibition is 31.1% in assay [1]; 31.3% in assay [2]; 22.9% in assay [3]; 6.65% in assay [4]; 46% in assay [5]; 47.9% in assay [6].
For the compound `CC(C)NC(=O)OCc1c(COC(=O)NC(C)C)c(S(=O)(=O)c2ccccc2)n2c1CCC2`, the growth inhibition in assay [1] is 11.5%; in assay [2] it was 1.5%; in assay [3] it was -20.6%; in assay [4] it was 4.7%; in assay [5] it was 1.35%; in assay [6], 25.6%.
Turning to `CC(=O)OC1C(O[C@H]2CC[C@]34O[C@]35CC[C@]3(C)C(C6(C)CC[C@@H](C(C)(C)O)O6)[C@@H](O)CC3(C)[C@@H]5CC(OC3OC(CO)C(O)C(O)C3O)C4C2(C)C)OCC(O)C1O` (stereo not given in full), the growth inhibition in assay [1] was -8.4%; in assay [2], -21.6%; in assay [3], 2.7%; in assay [4] it was 1.85%; in assay [5] it was 0.7%; in assay [6] it was 6.35%.
`Cc1nc(C)c(N2CCN(C(=O)NC(CCC(=O)O)C(=O)O)CC2)c(=O)[nH]1` (stereo not given): the growth inhibition is -80.7% in assay [1]; 8.95% in assay [2]; -28.3% in assay [3]; 18.4% in assay [4]; -1.25% in assay [5]; -40.6% in assay [6].
In the case of `COc1ccc(CC(=O)NC(N)=O)cc1`, the growth inhibition is -6.35% in assay [1]; 2.7% in assay [2]; -12.3% in assay [3]; -9.4% in assay [4]; -6.1% in assay [5]; 5.15% in assay [6].
As to `O=C1C/C(=C\c2ccccc2O)C(=O)c2ccccc21`, the growth inhibition is 66.3% in assay [1]; 61.1% in assay [2]; 83.4% (active) in assay [3]; 57.8% in assay [4]; 54.8% in assay [5]; 82.8% (active) in assay [6].
`C=Cc1ccc(S(N)(=O)=O)cc1`: the growth inhibition in assay [1] was -7.45%; in assay [2], 15.4%; in assay [3] it was -7.55%; in assay [4], -16.6%; in assay [5], -12.7%; in assay [6] it was -2.25%.
As to `COc1ccccc1N1C(=O)C2C3c4ccccc4C(OC(C)=O)(c4ccccc43)C2C1=O` (stereo not given), the growth inhibition was -19.8% in assay [1]; -13.6% in assay [2]; 4.25% in assay [3]; 3.4% in assay [4]; -14.8% in assay [5]; 12.9% in assay [6].
Turning to `C/C=C/c1ccc(OCC)c(OC)c1`, the growth inhibition in assay [1] was 24.4%; in assay [2] it was 6.25%; in assay [3], 12.3%; in assay [4] it was -8.8%; in assay [5] it was -17.2%; in assay [6], 16.3%.
For the compound `Oc1cc2c(cc1O)-c1[nH]ncc1CC2`, the growth inhibition in assay [1] was 24.5%; in assay [2] it was 0.25%; in assay [3] it was 3.35%; in assay [4] it was -17.4%; in assay [5], 4.55%; in assay [6], -4.55%.
For the compound `CN1CCN(CCSC(=O)C(O)(c2ccccc2)C2CCCC2)CC1` (stereo not given), the growth inhibition in assay [1] was 17.1%; in assay [2], 16.6%; in assay [3], 7.35%; in assay [4], -17.2%; in assay [5], 4.6%; in assay [6], 24.8%.
On to `CCOC(=O)c1cc(=O)[nH]c(N)n1`, for which the growth inhibition in assay [1] is -6.4%; in assay [2] it was -10.8%; in assay [3] it was -1.55%; in assay [4], -38.2%; in assay [5] it was 10.4%; in assay [6] it was -4.15%.
For `O/N=C(/c1ccccc1)C1CCCCC1`, the growth inhibition in assay [1] was 20.7%; in assay [2], -1.05%; in assay [3], 13%; in assay [4], -0.15%; in assay [5] it was -8.5%; in assay [6], 10.3%.
For `CC[C@H]1OC(=O)[C@H](C)[C@@H](OC2CC(C)(OC)C(O)C(C)O2)[C@H](C)[C@@H](OC2OC(C)CC(N(C)C)C2OC(=O)CCC2CCCC2)[C@](C)(O)C[C@@H](C)C(=O)[C@H](C)[C@@H](O)[C@]1(C)O` (stereo not given in full), the growth inhibition was 3.25% in assay [1]; -6.95% in assay [2]; 4.05% in assay [3]; 0.65% in assay [4]; 7.3% in assay [5]; -9.55% in assay [6].
With `Nc1cccc(Oc2ccc([N+](=O)[O-])cc2)c1`, the growth inhibition in assay [1] was 16.9%; in assay [2], 25%; in assay [3] it was 28.3%; in assay [4], 17.2%; in assay [5] it was 32.5%; in assay [6], 24.7%.
With `CN(C)Cc1cc(N=Nc2ccccc2Cl)cc(CN(C)C)c1O`, the growth inhibition in assay [1] is -40.5%; in assay [2], -19.1%; in assay [3] it was -9.25%; in assay [4] it was -14.3%; in assay [5] it was 12.3%; in assay [6] it was -13.4%.
Take `Nc1nc(N)nc(-c2ccccc2-c2nc(N)nc(N)n2)n1`: the growth inhibition was -5.65% in assay [1]; -2.85% in assay [2]; 3.45% in assay [3]; -18% in assay [4]; 14.2% in assay [5]; 6.65% in assay [6].
Turning to `CCCCCCCCCCCCP(=O)(O)O`, the growth inhibition in assay [1] is -8.2%; in assay [2], -24.1%; in assay [3] it was -19.9%; in assay [4] it was -9.65%; in assay [5], 6.35%; in assay [6], -10.9%.
With `CC1=NN(C(=O)CC(=O)N(C(=O)c2ccccc2Cl)c2ccc(C)cc2)C(=O)C1N=Nc1ccc([N+](=O)[O-])cc1` (stereo not given), the growth inhibition in assay [1] is 46.2%; in assay [2], 29.9%; in assay [3], 47.5%; in assay [4] it was 27.3%; in assay [5] it was 54.1%; in assay [6], 46.1%.
